Experimental findings from PubChem BioAssay AID1347426 (Functional Genomics Laboratory (NCATS/FGL), 2020) are described below.

In all, about 31,000 sequences went through this assay and about 1,400 (4.5%) were called active. Many of the other results were omitted from the sample, so actives are more common in it than they were. Unmarked numbers belong to inactive results.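 Rule for the calls: active = median seed-adjusted z-score above 1 or below -1; inactive = the rest.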

A short description of this assay: Novel Modifiers of Survival Motor Neuron (SMN) Protein: Gene Identification via Genome-wide siRNA Screen.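 Note: luminescence tracks full-length SMN protein made from the SMN2 reporter.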 To be noted: HEK293T SMN2-luciferase reporter, siRNA knockdown, 72 h; actives lie on both sides. A digest of the protocol:
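HEK293T cells stably carrying an SMN2 promoter/splicing cassette–luciferase reporter were reverse-transfected with 1 pmol siRNA per well (druggable-genome library, 3 siRNAs per gene) and grown 72 h at 37 °C. Luminescence, normalized to negative-control siRNA and log10-transformed, was scored as MAD.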
With CAUAGUCCUUGGACAUGUATT against TDRD9, the median seed-adjusted z-score is 0.0754.

Turning to AGGUAGAAUGGACAAGUGATT against PPP1R11, the median seed-adjusted z-score is -0.498.

For the sequence GCCUUGAACCUAGGACCAATT against PRAF2, the median seed-adjusted z-score is -0.326.

Consider GGUUCUUGCUUACACUCUUTT against ESSPL, for which the median seed-adjusted z-score was 0.328.

As for GGACAUUUCAUGAGUCAUUTT against 8-Mar, the median seed-adjusted z-score was -0.106.

In the case of GUAGGUGAGUGGAAAUUCATT against DRD2, the median seed-adjusted z-score was -0.0273.

For CAUUUAGUGUACAUUCAAATT against ZNF665, the median seed-adjusted z-score was 1.13 (active).

As to AGACUGAACUCCGAACAGATT against SSH3, the median seed-adjusted z-score was -0.0772.

With GCUGUGCGUUCUUCACAAATT against RAB17, the median seed-adjusted z-score is 0.473.

Turning to CCAGCUCUGGAAUUAGAUATT against NRBP1, the median seed-adjusted z-score was -1.13 (active).

On to GCAGUGCGUUCAGUGCAAATT against FHL2, for which the median seed-adjusted z-score is 0.475.

With CAGCAACCAUGGAAAUCGATT against MYST4, the median seed-adjusted z-score was 0.138.

Consider GCUGAAUAUCUACACGGAATT against SLCO4A1, for which the median seed-adjusted z-score was -0.0802.

For CCUCCAUGUCCAACCCAUATT against FOSL2, the median seed-adjusted z-score is -0.372.

As to CAGACAAAUUUUAACCACATT against SLC17A8, the median seed-adjusted z-score is -0.332.

Consider GAGCUACAUUACUAAGUCATT against ZNF223, for which the median seed-adjusted z-score is 0.367.

AGAUCAACCUGCUUCCCGATT against PDK2: the median seed-adjusted z-score is -0.481.

In the case of GCCUUUGACCUGUCAGUGUTT against ASMT, the median seed-adjusted z-score was -0.322.

Regarding CAACCAGAAUUACUGCUAUTT against PCDH10, the median seed-adjusted z-score was -0.488.

For the sequence GUGUCUCCAUAGUACGAGATT against ELP3, the median seed-adjusted z-score was 0.321.

Consider GCAAGGUUUAAUGAACAAATT against GTF2E1, for which the median seed-adjusted z-score is 1.76 (active).

Turning to GGCAUGAAUUUGAACUGUATT against CA8, the median seed-adjusted z-score was 0.172.

Take GAAUCCUGAUGGGUAUGAATT against CPD: the median seed-adjusted z-score was -0.198.

Regarding CUGAGAUACUGCAAGCUGATT against IL5RA, the median seed-adjusted z-score is -0.357.

With GGGACAUUUCCAAAUGGAATT against ARL6IP5, the median seed-adjusted z-score is -0.202.

In the case of GUAUAUCAGUUCCAGUUUATT against RANBP3, the median seed-adjusted z-score is -0.211.

On to CCAGUGCUGUCAGUACGAUTT against LY6G5B, for which the median seed-adjusted z-score was -1.29 (active).

For GCAAGUGUUUUGAUCAAAATT against ZNF662, the median seed-adjusted z-score was 0.352.

Regarding AAUCGAUCCUCAAUCCUUATT against ZNF676, the median seed-adjusted z-score is -0.499.

On to GGCUCAAUGUGGACUACAATT against HS3ST1, for which the median seed-adjusted z-score was 1.21 (active).

As for GAUACGAAAUGGUGUUAAATT against POLG2, the median seed-adjusted z-score was 0.

Turning to GAGCGAGUCUACAAGUGUATT against REST, the median seed-adjusted z-score is 0.416.

GGACCCAGUAUUUCAGGAATT against SFXN4: the median seed-adjusted z-score is -0.174.

CGAUUCACCAGGAACGACATT against ZBTB7B: the median seed-adjusted z-score is -0.242.

GGCUUUGCUUAAGUUCAAATT against LPCAT4: the median seed-adjusted z-score was 0.338.

As to CAACUUCCACUGUUUCCGATT against RRAGC, the median seed-adjusted z-score is -0.557.

Take GUGCUACAAUUGUACAGUATT against CREM: the median seed-adjusted z-score was -2.37 (active).

Consider GCCUUUUACGCAAACAUGUTT against P2RY8, for which the median seed-adjusted z-score is -0.136.

In the case of GGUGCGGAGAGAUGAGAUATT against PPM1M, the median seed-adjusted z-score was 0.

On to CCAUGUACGUCAUCCCAUUTT against PCK1, for which the median seed-adjusted z-score is -0.401.

Take GGCAAGAGCUUGUAUCCAATT against CCNG1: the median seed-adjusted z-score is 0.131.

With CGACCUACCGAGAAGAAAATT against GJB3, the median seed-adjusted z-score was -0.198.

With CAAAUCCUAUAGUAUAACATT against RPS6KC1, the median seed-adjusted z-score was 0.344.

For the sequence GAUGGACAUUGAUAGCGAUTT against DTX3L, the median seed-adjusted z-score was 0.0785.

Consider AACCCAUCGUUCCAUAUUATT against PPOX, for which the median seed-adjusted z-score was 0.519.

AGAGAGCUCCGAACCUUCUTT against ICAM5: the median seed-adjusted z-score is -1 (active).

For the sequence CCGGGACAGUGACAUCAUATT against ENDOD1, the median seed-adjusted z-score was -0.138.

As for GAAGUUUACUUAUCUGGGUTT against PRKAB1, the median seed-adjusted z-score was 0.536.

On to CCACCAUAGGAUAUGGUUATT against KCNJ16, for which the median seed-adjusted z-score was -0.705.

In the case of CCAGUUCUUUAGGAUCUAUTT against GPR141, the median seed-adjusted z-score is -0.777.

With AGUGGACAACAGAACAAUATT against SNRPG, the median seed-adjusted z-score was -3.09 (active).

CAGACGUGAUGACAAGAUUTT against S100A7: the median seed-adjusted z-score was -0.253.

Regarding CAGAGAACCCAUUACAUCATT against HADH, the median seed-adjusted z-score is 1.11 (active).

Consider CAAGAAUGUUACUAACAAUTT against TPM4, for which the median seed-adjusted z-score is -0.407.

As for CAUUCACUUUGACACCAUATT against HSD17B7, the median seed-adjusted z-score was 0.0836.

GGACUUUAUUCGGAAGCUUTT against DAPK2: the median seed-adjusted z-score is 0.268.

For the sequence GGUCAGAGACCAUCCAGAATT against GFRA4, the median seed-adjusted z-score was -1.59 (active).

Consider AGAUGUACAUCCUCGUGCATT against ELFN2, for which the median seed-adjusted z-score is -0.0888.

As for UACCAGAUCUCAAAAAGAATT against CCR5, the median seed-adjusted z-score is -0.0281.

Consider CCAAGGAGGUGCACUAUAATT against FHL1, for which the median seed-adjusted z-score was 0.574.

With CCCUUUUCGUGGUCUAUGATT against LCMT2, the median seed-adjusted z-score was -0.0205.

GGACACGGGUGUCAUCCUATT against UBASH3A: the median seed-adjusted z-score was -1.1 (active).

On to GGAGGAGAUAGGCACUGAATT against TIGD3, for which the median seed-adjusted z-score is 0.486.

On to GCUUUGGAGUCACAGGUCATT against EYA3, for which the median seed-adjusted z-score was -0.0191.

In the case of GAAUCCUCAAUGUGGAUGATT against HPCA, the median seed-adjusted z-score was 0.12.

For GGCCUAUGCAAAAAGAGGATT against BAD, the median seed-adjusted z-score was 0.

Turning to GGAGCUGAAUGAGCUGACATT against OSBPL7, the median seed-adjusted z-score was 0.

GUACUUCCAUAGACAGGAATT against CECR1: the median seed-adjusted z-score is 0.00187.

For GCAAUUACAUGAGCGAGCATT against PLK1, the median seed-adjusted z-score is -2.57 (active).
